# Measured values: PubChem BioAssay AID1159580 (chemical genetic matrix, 2015)
# Where “and” joins values, the source holds several entries; their conditions need not be identical. Equal entries are not always repeated. Out of some 5,500 compounds screened, about 2,000 (36%) were called active. Not shown: some 18% with an inconclusive outcome. This is one part of the list. Unmarked numbers belong to inactive results. No stated cut-off is given here; in the data, active means normalized growth mostly below about 0.91 (no sharp cut-off); inconclusive means no clear call, values can overlap the other calls; inactive means mostly above about 0.92.
# Experiment: chemical genetic growth profiling, strain panel (AID 1159580);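 further: tested at 20 µM; growth read once vehicle control cultures reached saturation at 30 °C; 1 = growth at the plate median or of vehicle wells; lower values mean less growth of the strain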
# Conditions: S. cerevisiae deletion strains, growth OD
smiles,measurement,setting,value
CC(C)OC(=O)C(C)(C)Oc1ccc(C(=O)c2ccc(Cl)cc2)cc1,normalized growth,"locus YAL013W, strain DEP1, hits give low values",1.01
same,normalized growth,"locus YAL021C, strain ccr4, hits give low values",1
same,normalized growth,"locus YAL026C, strain drs2, hits give low values",0.976
same,normalized growth,"locus YAL030W, strain snc1, hits give low values",0.971
same,normalized growth,"locus YAL040C, strain CLN3, hits give low values",1.08
same,normalized growth,"locus YBL061C, strain skt5, hits give low values",0.966
same,normalized growth,"locus YBR009C, strain hhf1, hits give low values",0.949
same,normalized growth,"locus YBR021W, strain FUR4, hits give low values",0.976
same,normalized growth,"locus YBR023C, strain chs3, hits give low values",0.97
same,normalized growth,"locus YBR171W, strain sec66, hits give low values",0.965
same,normalized growth,"locus YBR229C, strain ROT2, hits give low values",1
same,normalized growth,"locus YBR231C, strain swc5, hits give low values",0.969
same,normalized growth,"locus YBR279W, strain paf1, hits give low values",0.973
same,normalized growth,"locus YCL011C, strain gbp2, hits give low values",0.954
same,normalized growth,"locus YCL016C, strain dcc1, hits give low values",0.975
same,normalized growth,"locus YCL029C, strain bik1, hits give low values",1.01
same,normalized growth,"locus YCL061C, strain MRC1 (second series), hits give low values",0.982
same,normalized growth,"locus YCL061C, strain MRC1, hits give low values",0.981
same,normalized growth,"locus YCL069W, strain vba3, hits give low values",0.978
same,normalized growth,"locus YCR088W, strain abp1, hits give low values",0.977
same,normalized growth,"locus YDL005C, strain med2, hits give low values",0.961
same,normalized growth,"locus YDL035C, strain GPR1, hits give low values",0.942
same,normalized growth,"locus YDL040C, strain nat1, hits give low values",0.966
same,normalized growth,"locus YDL074C, strain BRE1, hits give low values",0.931
same,normalized growth,"locus YDL101C, strain DUN1, hits give low values",1.01
same,normalized growth,"locus YDL134C, strain PPH21, hits give low values",0.995
same,normalized growth,"locus YDL185W, strain tfp1, hits give low values",0.995
same,normalized growth,"locus YDL192W, strain arf1, hits give low values",0.987
same,normalized growth,"locus YDR001C, strain nth1, hits give low values",0.971
same,normalized growth,"locus YDR069C, strain doa4, hits give low values",0.975
same,normalized growth,"locus YDR101C, strain arx1, hits give low values",0.987
same,normalized growth,"locus YDR137W, strain rgp1, hits give low values",0.943
same,normalized growth,"locus YDR150W, strain NUM1, hits give low values",1.01
same,normalized growth,"locus YDR159W, strain sac3, hits give low values",0.982
same,normalized growth,"locus YDR162C, strain NBP2, hits give low values",0.671 (active)
same,normalized growth,"locus YDR195W, strain ref2",0.982
same,normalized growth,"locus YDR297W, strain sur2, hits give low values",0.976
same,normalized growth,"locus YDR318W, strain mcm21, hits give low values",0.969
same,normalized growth,"locus YDR334W, strain swr1, hits give low values",0.976
same,normalized growth,"locus YDR335W, strain msn5, hits give low values",0.977
same,normalized growth,"locus YDR363W, strain ESC2, hits give low values",0.969
same,normalized growth,"locus YDR388W, hits give low values",0.983
same,normalized growth,"locus YDR392W, strain spt3, hits give low values",0.923
same,normalized growth,"locus YDR502C, strain sam2, hits give low values",0.979
same,normalized growth,"locus YEL003W, strain gim4, hits give low values",0.979
same,normalized growth,"locus YEL037C, strain rad23, hits give low values",1.01
same,normalized growth,"locus YEL061C, strain CIN8 (second series), hits give low values",0.963
same,normalized growth,"locus YEL061C, strain CIN8, hits give low values",1.01
same,normalized growth,"locus YER002W, strain NOP16, hits give low values",1
same,normalized growth,"locus YER015W, strain faa2, hits give low values",0.967
same,normalized growth,"locus YER016W, strain bim1, hits give low values",0.978
same,normalized growth,"locus YER110C, hits give low values",0.998
same,normalized growth,"locus YER111C, strain swi4, hits give low values",0.961
same,normalized growth,"locus YER155C, strain BEM2 (second series), hits give low values",0.977
same,normalized growth,"locus YER155C, strain BEM2, hits give low values",1
same,normalized growth,"locus YER167W, strain BCK2, hits give low values",0.987
same,normalized growth,"locus YFR010W, strain ubp6, hits give low values",0.964
same,normalized growth,"locus YGL078C, strain dbp3, hits give low values",0.991
same,normalized growth,"locus YGL086W, strain mad1, hits give low values",0.979
same,normalized growth,"locus YGL167C, strain pmr1, hits give low values",0.957
same,normalized growth,"locus YGL173C, strain kem1, hits give low values",0.977
same,normalized growth,"locus YGL227W, strain vid30, hits give low values",0.967
same,normalized growth,"locus YGL240W, strain doc1, hits give low values",0.991
same,normalized growth,"locus YGL248W, strain PDE1, hits give low values",0.969
same,normalized growth,"locus YGL253W, strain hxk2, hits give low values",0.972
same,normalized growth,"locus YGR078C, strain PAC10, hits give low values",0.944 and 0.983
same,normalized growth,"locus YGR135W, strain pre9, hits give low values",0.987
same,normalized growth,"locus YGR229C, strain SMI1, hits give low values",0.763 (active)
same,normalized growth,"locus YGR252W, strain gcn5, hits give low values",0.995
same,normalized growth,"locus YHR013C, strain ard1, hits give low values",0.963
same,normalized growth,"locus YHR027C, strain rpn1, hits give low values",0.986
same,normalized growth,"locus YHR030C, strain SLT2, hits give low values",0.989 and 0.966
same,normalized growth,"locus YHR079C, strain IRE1 (second series), hits give low values",0.987
same,normalized growth,"locus YHR079C, strain IRE1, hits give low values",0.952
same,normalized growth,"locus YHR094C, strain hxt1, hits give low values",0.977
same,normalized growth,"locus YHR129C, strain ARP1, hits give low values",1
same,normalized growth,"locus YHR142W, strain chs7, hits give low values",0.966
same,normalized growth,"locus YHR200W, strain rpn10, hits give low values",0.995
same,normalized growth,"locus YIL066C, strain RNR3, hits give low values",0.971
same,normalized growth,"locus YIL073C, strain SPO22, hits give low values",0.741
same,normalized growth,"locus YIL125W, strain kgd1, hits give low values",0.991
same,normalized growth,"locus YIR030C, strain dcg1, hits give low values",0.983
same,normalized growth,"locus YJL092W, strain hpr5, hits give low values",0.975
same,normalized growth,"locus YJL095W, strain BCK1 (second series), hits give low values",0.981
same,normalized growth,"locus YJL095W, strain BCK1, hits give low values",0.971 and 0.954
same,normalized growth,"locus YJL115W, strain asf1, hits give low values",0.972
same,normalized growth,"locus YJL129C, strain trk1, hits give low values",0.893
same,normalized growth,"locus YJL134W, strain LCB3, hits give low values",1
same,normalized growth,"locus YJL154C, strain vps35, hits give low values",0.973
same,normalized growth,"locus YJL164C, strain tpk1, hits give low values",0.964
same,normalized growth,"locus YJL166W, strain qcr8, hits give low values",0.955
same,normalized growth,"locus YJL168C, strain set2, hits give low values",0.983
same,normalized growth,"locus YJL187C, strain SWE1 (second series), hits give low values",1
same,normalized growth,"locus YJL187C, strain SWE1, hits give low values",0.97
same,normalized growth,"locus YJR043C, strain POL32, hits give low values",1.01
same,normalized growth,"locus YJR066W, strain TOR1, hits give low values",0.873
